Source: PubChem BioAssay AID372 (MTDP, 2006)
The campaign covered roughly 100,000 compounds. About 770 (0.77%) were called active. Many of the other results were omitted from the sample, so actives are more common in it than they were. Unmarked numbers belong to inactive results. No stated cut-off is given here; in the data, active means inhibition above about 50%; inactive means the rest.

These molecules were tested against Gag-Pol polyprotein (Human immunodeficiency virus type 1 group M subtype B (isolate HXB2)) (UniProt P04585) (assay: RNase H inhibition, HIV 1 Gag Pol polyprotein, FRET biochemical assay, screening (AID 372)). Settings: HIV-1 RT RNase H, FRET RNA/DNA substrate fluorescence; at 10 µM; stronger effect = higher value.
For O=C(NN=C1CCCCC1)C(=O)Nc1ccc(F)cc1, the inhibition was 8%. With CC(C)=NNC(=O)Sc1cc(O)c(Cl)cc1O the inhibition was 66% (active). COC(=O)c1ccc(NC(=O)c2ccc3c(c2)C(=O)N(c2cccc([N+](=O)[O-])c2)C3=O)cc1 showed an inhibition of 10%. For CCOc1ccc(/C=C2/SC(NC(C)=O)=NC2=O)cc1, the inhibition was 0%. Cc1ccc(-c2nc3cc(Cl)ccc3o2)cc1NC(=O)c1cccc(Cl)c1Cl was tested, and the inhibition was 16%. CCOC(=O)C1=C(C)N=c2s/c(=C\c3ccc(-c4ccc(Cl)cc4)o3)c(=O)n2C1c1cc(OC)ccc1OC (stereo not drawn) gave an inhibition of 7%. With O=C(Nc1ccc(Cl)c(Cl)c1)OCCOc1cccc(Br)c1 the inhibition was 44%. With O=C1C2C3C=CC(CC3)C2C(=O)N1/N=C/c1ccc(I)o1 (stereo not drawn) the inhibition was 3%. For O=C(NC(=S)Nc1ccc(Cl)c(-c2nc3cc(Cl)ccc3o2)c1)c1ccc(F)cc1, the inhibition was 53% (active). CCCC(C)C(=O)Nc1cccc([N+](=O)[O-])c1C (stereo not drawn) showed an inhibition of 11%. Work on Cc1sc2nc(-c3ccccc3)[nH]c(=O)c2c1C yielded an inhibition of 10%. For COc1ccc(C(=O)NC(=S)Nc2ccc3nn(-c4ccccc4)nc3c2)cc1[N+](=O)[O-], the inhibition was 56% (active). With Cc1ccc(N2C(=O)c3ccccc3C2=O)cc1C the inhibition was 5%. For O=C(Nc1ccc(O)cc1)c1ccc(N2C(=O)c3cccc([N+](=O)[O-])c3C2=O)cc1, the inhibition was 3%. CCCCOC(C)n1cc(Cl)c(=O)[nH]c1=O (stereo not drawn) was tested, and the inhibition was 3%. In the case of Cc1ccc([N+](=O)[O-])cc1-c1[nH]c(-c2ccc(C#N)cc2)nc1-c1ccccc1, the inhibition is reported as 57% (active). O=C(O)c1cc(NS(=O)(=O)c2ccc(NCCCN3CCOCC3)c([N+](=O)[O-])c2)cc(C(=O)O)c1 showed an inhibition of 4%. CCOc1nc(Nc2ccc(Cl)cc2)nc(N2CCCCC2)n1 was tested, and the inhibition was 9%. Work on O=C(CSc1nc2ccccc2s1)Nc1ccc(F)c(Cl)c1 yielded an inhibition of 23%. O=C(NNc1ccc([N+](=O)[O-])cc1)c1ccc([N+](=O)[O-])cc1 gave an inhibition of 5%. O=C(Nc1ccc(-c2nc3ccc(NC(=O)c4ccccc4)cc3[nH]2)cc1)c1ccccc1 gave an inhibition of 4%. In the case of CCOc1cc(C)cc2oc(=O)c(Cc3ccccc3)c(C)c12, the inhibition is reported as 46%. COc1cc(/C=N/N2C(=O)C3C4C=CC(C4)C3C2=O)cc(I)c1O (stereo not drawn) was tested, and the inhibition was 56% (active). CCOc1cc(/C=N/NC(=O)c2ccncc2)ccc1OC(=O)c1ccco1 showed an inhibition of 5%. COc1ccc(-c2cccc(=O)o2)cc1 was tested, and the inhibition was 0%. Work on CCOC(=O)c1sc(NC(=O)COc2ccccc2C)c(C(=O)OCC)c1C yielded an inhibition of 19%. For COC(=O)c1cc(NC(=O)c2ccc(-c3ccccc3[N+](=O)[O-])o2)cc(C(=O)OC)c1, the inhibition was 45%. With COC(=O)c1c(NC(=O)c2ccccc2C)sc2c1CCC(C)C2 (stereo not drawn) the inhibition was 12%.
